Bioassay records deposited in PubChem BioAssay by National Center for Advancing Translational Sciences (NCATS).
GLS inhibitor: qHTS for Inhibitors of Glutaminase (GLS); Glutaminase kidney isoform, mitochondrial (Homo sapiens), O94925; GLS enzymatic activity, qHTS titration; Potency, µM (doses to about 45.5 µM), for the others: at the highest dose activity change, negative = inhibition, usual class: inhibitors; 410,000 tested, 0.21% active; AID 624170, 2012; also: % is scaled to controls: 0 for no effect and ±100 for the full control effect
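Compounds were pin-transferred onto hKGA, after which L-glutamine (1 mM solution) and a detection mix of glutamate oxidase, HRP and Amplex Red were added. Initial and 30 min RT fluorescence reads were collected.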
PGK inhibitor: qHTS Assay to Find Inhibitors of Phosphoglycerate Kinase. 380,000 tested, 0.043% active. PGK/GAPDH coupled, Kinase-Glo luminescence, 60 min. Phosphoglycerate kinase, glycosomal (Trypanosoma brucei brucei), P07378. AID 602233, 2012. Potency, µM (highest dose often 57.5 µM), inactives show at the top dose activity change, negative = inhibition, usual class: inhibitors; also: % is scaled to controls: 0 for no effect and ±100 for the full control effect; nearly all actives have a fitted effect of over 60% in size
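Recombinant glycosomal PGK reaction used 1,3-bisphosphoglycerate generated in-well by GAPDH (100nM final) in 100mM TEA pH 7.6, 5mM MgCl2, 0.01% Tween-20. After 60 minutes at room temperature, ATP was read by Kinase-Glo Plus luminescence end-point.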
Pin1 inh: qHTS Assay to Find Inhibitors of Pin1. Pin1 FP peptide displacement, HiFluor488, 10 min. 390,000 tested, 0.009% active. Potency, µM (top dose mostly 115 µM), without a hit: at the highest dose activity, negative = inhibition, actives largely listed as inhibitors; active = well fitted inhibition curve with a large enough effect in the polarisation, with a control signal flat, not every such curve was filed as active; inconclusive = small, poorly fitted or top-dose-only effect, or effect the other way, or a change in a side signal; inactive = no such curve, though single readings can be large or run the other way; the % refers to the polarisation; also: % is scaled to controls: 0 for no effect and ±100 for the full control effect
Target sequence (Q13526 whole entry, looked up): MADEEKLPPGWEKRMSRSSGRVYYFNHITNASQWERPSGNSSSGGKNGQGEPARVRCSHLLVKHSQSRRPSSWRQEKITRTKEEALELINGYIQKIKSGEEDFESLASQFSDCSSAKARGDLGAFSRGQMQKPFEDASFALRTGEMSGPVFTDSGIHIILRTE
Tb PFK inh-1: qHTS Assay to Find Inhibitors of T. brucei phosphofructokinase; 330,000 tested, 0.17% active; T. brucei PFK, ADP-Glo luminescence; AID 485367, 2010; ATP-dependent 6-phosphofructokinase (Trypanosoma brucei brucei), O15648; Potency, µM (series often up to 57.5 µM), inactives show at the highest dose activity, negative = inhibition, usual class: inhibitors;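 also: 0% = uninhibited 1x PFK enzyme wells and -100% = no-enzyme wells; nearly all actives have a fitted effect of over 60% in size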
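ADP-Glo luminescence quantified ADP after 45 min at room temperature, with 1.25 nM T. brucei PFK, 0.1 mM ATP and 0.5 mM fructose-6-phosphate in pH 8.0 TEA buffer. qHTS titrations up to 57 µM; curves classified by quality.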
VDR inhibitor: Inhibitors of the vitamin D receptor (VDR): qHTS. VDR-SRC2-3 peptide fluorescence polarization, 2 h. Potency, µM, for inactives: max response, negative = inhibition, actives largely listed as inhibitors. 400,000 tested, 0.93% active. AID 504847, 2011; also: % is scaled to controls: 0 for no effect and ±100 for the full control effect
Target sequence (P11473 whole entry, looked up): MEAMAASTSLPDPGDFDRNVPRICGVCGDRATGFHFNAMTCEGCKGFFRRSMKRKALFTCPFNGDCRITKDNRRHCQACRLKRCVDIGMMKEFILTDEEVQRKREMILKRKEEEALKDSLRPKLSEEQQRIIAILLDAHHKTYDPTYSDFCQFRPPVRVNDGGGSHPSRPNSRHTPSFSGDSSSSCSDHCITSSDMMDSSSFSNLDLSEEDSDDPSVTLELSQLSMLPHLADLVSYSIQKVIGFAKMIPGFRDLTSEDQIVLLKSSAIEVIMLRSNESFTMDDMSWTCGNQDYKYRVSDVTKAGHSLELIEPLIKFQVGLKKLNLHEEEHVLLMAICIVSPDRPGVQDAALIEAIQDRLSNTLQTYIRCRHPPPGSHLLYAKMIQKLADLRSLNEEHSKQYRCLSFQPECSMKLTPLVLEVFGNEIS
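FP read-out; VDR + SRC2-3 coactivator peptide; 23 nl compound by pintool; 2 h RT incubation; reagents held at 4 deg C, protected from light.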
Tb PFK KinaseGlo: Tb PFK orthogonal confirmatory assay using ATP depletion (Kinase-Glo Plus) as an alternative measure of Tb PFK activity: Hit Validation. shares compounds with Tb PFK inh-1. Tb PFK enzyme, ATP depletion, Kinase-Glo Plus luminescence. Potency, µM (titrated, usually from 57.5 µM), for inactives: top-dose inhibition. 1,100 tested, 47% active. AID 504636, 2011; calls by dose curve; also: nearly all actives have a fitted effect of over 60% in size
Tb PFK inh-2: Inhibitors of T. brucei phosphofructokinase: Hit Validation; shares compounds with Tb PFK inh-1; purified T. brucei PFK, ADP-Glo luminescence, 45 min; Potency, µM (doses to about 57.5 µM), for inactives: at the top dose activity change, negative = inhibition, hits mostly inhibitors; 1,100 tested, 41% active; AID 504637, 2011;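 also: plate controls were full PFK enzyme control for no effect and no enzyme control for full effect; nearly all actives have a fitted effect of over 60% in size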
Numbers without * were called inactive. Sampled rows, rich in hits. Any-hit rate of the full collection: about 1.1%. Unless noted, calls follow the shape of the dose curve; as a rule, active = well fitted curve in the direction sought with a large enough effect; inconclusive = small, poorly fitted or top-dose-only effect, or another doubt; inactive = no such curve, though single readings can be large; an effect the other way counts as inactive or inconclusive. Potency is read from the fitted curve at half-maximal effect.

How did CN(C)c1ccc(/C=N\NC(=O)c2ccc(Cn3cc(Cl)cn3)cc2)cc1 do in these assays?
GLS inhibitor: 23%; PGK inhibitor: -10%; Pin1 inh: 22%; Tb PFK inh-1: 12µM*; VDR inhibitor: -12%; Tb PFK KinaseGlo: 2.7µM*; Tb PFK inh-2: 3.4µM*

What do the screens show for `C[C@]12CC[C@@H]3[C@@H](CCC4=CC(=O)CC[C@@H]43)[C@@H]1CC[C@@H]2OC(=O)CCc1ccccc1`?
GLS inhibitor: -3%; VDR inhibitor: -17%

What do the screens show for `O=C(O)CCC(=O)Nc1ccc(SSc2ccc(NC(=O)CCC(=O)O)cc2)cc1`?
GLS inhibitor: inconclusive; PGK inhibitor: -5%; Pin1 inh: -7%; Tb PFK inh-1: inconclusive; VDR inhibitor: inconclusive; Tb PFK KinaseGlo: 8.5µM*; Tb PFK inh-2: 17µM*

Results for Cc1c(NC(=O)c2ccc(Cl)c([N+](=O)[O-])c2)cccc1-n1cnnn1 ?
GLS inhibitor: 0%; PGK inhibitor: -1%; Pin1 inh: -7%; Tb PFK inh-1: inconclusive; VDR inhibitor: 3%; Tb PFK KinaseGlo: inconclusive; Tb PFK inh-2: inconclusive

What do the screens show for `C[C@H]1CO1`?
VDR inhibitor: -2%

Results for N#Cc1cc2c(nc1SCC(=O)Nc1ccc(Cl)c(C(F)(F)F)c1)C1CCN2CC1 ?
GLS inhibitor: -9%; PGK inhibitor: -9%; Pin1 inh: -3%; VDR inhibitor: -13%

What do the screens show for `CCOP(=O)(CCP(=O)(OCC)OCC)OCC.C[CH2][Sn]([Cl])([Cl])[CH2]C`?
GLS inhibitor: inconclusive; PGK inhibitor: 14%; Pin1 inh: 0%; VDR inhibitor: inconclusive

Results for O=C(Nc1ccc(Cl)cc1)Nc1cccnc1 ?
GLS inhibitor: 4%; Pin1 inh: -9%; Tb PFK inh-1: 17µM*; VDR inhibitor: 9%; Tb PFK KinaseGlo: inconclusive; Tb PFK inh-2: inconclusive

Results for Cc1c(C(=O)OCc2ccccc2)[nH]c2c1C(=O)CC(c1ccco1)C2 (stereo not given) ?
GLS inhibitor: -3%; PGK inhibitor: inconclusive; Pin1 inh: -5%; Tb PFK inh-1: inconclusive; VDR inhibitor: -27%; Tb PFK KinaseGlo: inconclusive; Tb PFK inh-2: inconclusive

How did COc1ccc(-c2cc(C(=O)N3CCC4(CC3)OCCO4)c3ccccc3n2)cc1 do in these assays?
GLS inhibitor: 4%; PGK inhibitor: 5%; Pin1 inh: 4%; Tb PFK inh-1: -1%; VDR inhibitor: 8%

Results for CCc1nnc(NC(=O)CSc2nc(C)c3c(c2C#N)CCCC3)s1 ?
GLS inhibitor: 4%; PGK inhibitor: 4%; Pin1 inh: 57%; Tb PFK inh-1: inconclusive; VDR inhibitor: 16%; Tb PFK KinaseGlo: -18%; Tb PFK inh-2: 16%

How did COc1ccc2nc(NC(=O)c3ccccc3O)sc2c1 do in these assays?
GLS inhibitor: 14%; PGK inhibitor: 5%; Pin1 inh: 4%; Tb PFK inh-1: inconclusive; VDR inhibitor: 4%; Tb PFK KinaseGlo: -30%; Tb PFK inh-2: inconclusive

How did Cc1ccc(S(=O)(=O)N(C(=O)c2ccncc2)c2ccc(OC(=O)c3ccncc3)c3ccccc23)cc1 do in these assays?
GLS inhibitor: -20%; PGK inhibitor: -2%; Pin1 inh: -1%; Tb PFK inh-1: 17µM*; VDR inhibitor: inconclusive; Tb PFK KinaseGlo: 2.4µM*; Tb PFK inh-2: 2.7µM*

How did CC1CCN(S(=O)(=O)c2ccc3c(c2)CCC(=O)N3CC(=O)Nc2cccc(C#N)c2)CC1 do in these assays?
GLS inhibitor: -6%; PGK inhibitor: 14µM*; Pin1 inh: inconclusive; Tb PFK inh-1: 9.5µM*; VDR inhibitor: 18%; Tb PFK KinaseGlo: 6µM*; Tb PFK inh-2: 12µM*

What do the screens show for `CCOc1ccc2nc(NC(=O)c3cccn(Cc4ccccc4C)c3=O)sc2c1`?
GLS inhibitor: 0%; PGK inhibitor: -2%; Pin1 inh: -3%; VDR inhibitor: 2%

Results for O=C(CCN1CC1)OCCOC(=O)CCN1CC1 ?
GLS inhibitor: 5%; PGK inhibitor: 2%; Pin1 inh: -2%; VDR inhibitor: 4%

Results for CC#C[C@]1(O)CC[C@H]2C3C=C(C)C4=CC(=O)C=C[C@]4(C)[C@H]3[C@@H](O)C[C@@]21C (stereo not given in full) ?
VDR inhibitor: 0%

How did O=C(NC(=S)Nc1ccccc1C(=O)O)c1ccc2ccccc2c1 do in these assays?
GLS inhibitor: -8%; PGK inhibitor: -3%; Pin1 inh: -4%; Tb PFK inh-1: inconclusive; VDR inhibitor: -26%; Tb PFK KinaseGlo: -24%; Tb PFK inh-2: inconclusive

What do the screens show for `O=C(NN=Cc1ccc(N(CCCl)CCCl)cc1Cl)c1cccnc1`?
GLS inhibitor: -5%; PGK inhibitor: inactive; Pin1 inh: 3%; VDR inhibitor: -3%

Results for O=S1(=O)N(Cc2ccccc2)CCCN1Cc1ccc(F)cc1Cl ?
GLS inhibitor: 5%; PGK inhibitor: 9%; Pin1 inh: 0%; VDR inhibitor: -3%

What do the screens show for `C(=C/c1ccccc1)/CN1CCN(CCOC(c2ccccc2)c2ccccc2)CC1`?
VDR inhibitor: -7%

What do the screens show for `CCOC(=O)C1=C(N)OC2=C(C(=O)CC(C)(C)C2)C1c1cc(CSc2nnnn2C)cs1` (stereo not given)?
GLS inhibitor: 1%; PGK inhibitor: 9%; Pin1 inh: -2%; Tb PFK inh-1: inconclusive; VDR inhibitor: -27%; Tb PFK KinaseGlo: -1%; Tb PFK inh-2: 1%

How did COc1cccc(N2C(=O)/C(=C/c3ccc(C)o3)C(=O)NC2=S)c1 do in these assays?
GLS inhibitor: inconclusive; Pin1 inh: inconclusive; Tb PFK inh-1: -1%; VDR inhibitor: inconclusive

Results for O=c1c2cc([N+](=O)[O-])ccc2nc(CN2CCOCC2)n1-c1ccccc1F ?
Tb PFK inh-1: 5%
